Screening results: PubChem BioAssay, Paczesny and Yang Labs, IUPUI and University of Michigan
The sample as a whole holds a higher share of hits than the screen did.
ST2 IL33 inh = IL1RL1 inhibition | 78,000 tested, 2.3% active | AlphaLISA ST2-Fc/biotin-IL-33 interaction, 1 h | inhibition, % for hits at 17 µM; in the data active = inhibition above about 30%
Target sequence (Q01638 whole entry, looked up): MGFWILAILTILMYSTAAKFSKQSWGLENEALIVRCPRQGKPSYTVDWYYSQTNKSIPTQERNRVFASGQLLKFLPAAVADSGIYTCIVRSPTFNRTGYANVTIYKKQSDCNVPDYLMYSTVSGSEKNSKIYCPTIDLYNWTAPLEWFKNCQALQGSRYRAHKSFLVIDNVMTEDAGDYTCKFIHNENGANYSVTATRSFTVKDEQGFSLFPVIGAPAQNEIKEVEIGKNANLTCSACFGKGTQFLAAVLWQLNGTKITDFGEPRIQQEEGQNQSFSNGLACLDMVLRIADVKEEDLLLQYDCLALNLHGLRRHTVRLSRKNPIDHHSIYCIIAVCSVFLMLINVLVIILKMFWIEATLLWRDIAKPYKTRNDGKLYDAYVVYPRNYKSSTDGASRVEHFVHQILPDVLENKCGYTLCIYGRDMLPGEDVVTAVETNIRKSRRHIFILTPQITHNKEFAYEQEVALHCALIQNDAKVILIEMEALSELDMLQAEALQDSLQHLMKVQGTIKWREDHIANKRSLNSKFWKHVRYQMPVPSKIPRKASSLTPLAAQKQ
* hit, by the source's call; i = inactive; ! = not active in a repeat.

SMILES | ST2 IL33 inh
Cc1cc2c(c(=O)[nH]1)C(=O)O/C2=C\c1cccs1 | i
Cn1c(/C=C/c2ccc(Br)cc2)nc2ccccc2c1=O | i
CN(C(=O)Cn1c(=O)n(-c2ccc(F)cc2F)c(=O)c2sccc21)c1ccccc1 | 47%*
CC1CN(S(=O)(=O)c2ccc(C(=O)Nc3nnc(-c4ccc(F)cc4)o3)cc2)CC(C)O1 (configuration not stated) | i
Cc1cccc2nc3c(nc12)C(=O)c1ccccc1C3=O | 32%*
Cc1sc2ncn(CC(=O)N3CCN(c4ccc(F)cc4)CC3)c(=O)c2c1C | i
O=C(CN1CCCC1)N1c2ccccc2Sc2ccc(C(F)(F)F)cc21 | i
Cc1cc2c3c(c1)C1C=CCC1C(C(=O)O)N3CC1CC=CC21 (configuration not stated) | 33%*
COc1ccc(S(=O)(=O)NC2CCCCC2C)cc1OC (configuration not stated) | 34%*!
CCSc1nc(CC(=O)NCC2CCS(=O)(=O)C2)cs1 (configuration not stated) | i
CCO[C@H]1COC[C@@H]1NC(=O)c1sc(OC)nc1C | i
CC(=O)c1sc(NC(=O)c2ccc(S(=O)(=O)N3CCc4ccccc43)cc2)nc1C | i
O=[N+]([O-])c1cc2c(cc1CN1CCCCCC1)OCO2 | i
CCOc1cc2c(cc1OCC)C(c1ccc(Br)cc1)OC(=O)C2 (configuration not stated) | i
CCn1c(C(C)n2cccn2)n[nH]c1=O (configuration not stated) | i
CC1CC(=O)C2=C(C1)OC(N)=C(C#N)C2c1ccc(F)cc1 (configuration not stated) | i
COCCCn1c(=N)c(C(=O)NC2CCCC2)cc2c(=O)n3cccc(C)c3nc21 | i
COCC(=O)Nc1cccc(-c2cc(F)ccc2C)c1 | i
C=CCNc1ccccc1C(=O)N1CCC(C(O)Cc2ccccc2)CC1 (configuration not stated) | i
Cc1ccccc1C(=O)Nc1cccc([N+](=O)[O-])c1 | i
Cc1ccc(OCC(O)CNC(C)(C)C)cc1C (configuration not stated) | i
Cc1cccc(CN2CCN(C(=O)c3cn4ccsc4n3)C(C)C2=O)c1 (configuration not stated) | i
O=c1/c(=C\c2cccc([N+](=O)[O-])c2)sc2nc3ccccc3n12 | i
Cc1nnc(-c2cccc(-c3cc(NCc4ccccn4)nc4[nH]ccc34)c2)o1 | 35%*
COc1ccccc1/C=C1\C(=O)N(c2ccc(Cl)cc2Cl)N=C1C | i
SMILES | ST2 IL33 inh
O=S(=O)(c1ccccc1)N1N=C(c2ccccc2)CC1c1ccc(Cl)cc1 (configuration not stated) | i
Cc1cccc(CC(=O)Nc2cnn(-c3cccc(C(=O)N4CC5CC6CC4C[C@@H](C6)C5)c3)c2)c1 | i
CCC(C(=O)NCc1cccnc1Oc1ccccc1)N1CCOCC1 (configuration not stated) | i
Cc1cc(N(C)C)nc(Nc2ccc(NC(=O)CCC3CCCC3)cc2)n1 | i
N#Cc1c(N)n(-c2ccc(Br)cc2)c2nc3ccccc3nc12 | i
Cc1cccn2c(=O)c3cc(C(=O)Nc4ccc(C#N)cc4)sc3nc12 | i
Cc1cccc(CC(=O)Nc2cnn(-c3cccc(C(=O)NC4CCOC(C)(C)C4)c3)c2)c1 (configuration not stated) | i
COc1ccc(C2CC(=O)C3=C(C2)Nc2ccccc2NC3c2ccc(C)o2)cc1 (configuration not stated) | i
CCOc1ccccc1N1CCN(Cc2cc3c(cc2[N+](=O)[O-])OCO3)CC1 | 30%*
Cc1nnc(-c2ccccc2-c2cccc(CN3CCOCC3)c2)o1 | i
O=C(O)CCCC(=O)N1N=C(c2ccc(Br)cc2)CC1c1ccc(Cl)cc1 (configuration not stated) | i
CCOc1ccc(-c2csc(/C(C#N)=C/c3ccc(N(C)C)cc3)n2)cc1 | 65%*
COc1ccc(C(O)=Cc2nc3ccc([N+](=O)[O-])cc3oc2=O)cc1OC | i
O=C(c1cc(-c2ccc(Br)cc2)on1)N1CCN(c2ccccc2)CC1 | i
O=C1Nc2cc(Cl)c(Cl)cc2N(O)N1c1ccccc1C(F)(F)F | i
N#Cc1nc(COc2ccc(Cl)cc2)oc1N1CCN(Cc2ccccc2)CC1 | 57%*
CCNC(=O)N[C@H]1CC[C@]2(C)CC[C@@H]([C@H](C)C(=O)NC3CCCC3)[C@H](O)[C@H]2[C@@H]1C | i
OC1CCCN(c2ccnc(N3CCC(O)(Cc4ccccc4)CC3)n2)C1 (configuration not stated) | i
O=C(CN1C(=O)S/C(=C\C=C\c2ccccc2)C1=O)Nc1ccc(C(=O)O)cc1 | 32%*
CCOc1ccccc1CN1CCSCC1 | 31%*
CCOC(=O)N1CCN(C2CCCN(C/C(C)=C/c3ccco3)C2)CC1 (configuration not stated) | i
CCOc1ccccc1C1C(C(=O)OCCSCC)=C(C)NC2=C1C(=O)CC(C)(C)C2 (configuration not stated) | i
O=C1CNc2ccc(C(=O)N3C[C@@H]4C5CCC(CC5)[C@@H]4C3)cc2N1 | i
CC(=O)c1cc(CN(C)Cc2nncn2C(C)C)cs1 | i
OC[C@@H]1O[C@H](CN(Cc2ccc(F)cc2)Cc2ccc(F)cc2)[C@H](N2CCN(c3cccc(C(F)(F)F)c3)CC2)[C@@H]1O | i
SMILES | ST2 IL33 inh
FC(F)(F)c1ccc(NCc2ccccc2)nc1 | i
O=C(O)c1ccc2c(c1)C(=O)/C(=C\c1ccc([N+](=O)[O-])o1)C2=O | 91%*
Cc1ccc(NC(=O)c2ccccc2Cl)c(Br)c1 | i
COc1ccc(OCCCN2CCCCCC2)cc1 | 43%*
CCCCOc1ccccc1C1CC(=O)Nc2cc3c(cc21)OCCO3 (configuration not stated) | i
N#C/C(=C/c1cn(Cc2ccc(Cl)cc2Cl)c2ccccc12)C(=O)NCC1CCCO1 (configuration not stated) | 32%*
CC(=O)Nc1ccc(CN2C[C@H](O)C[C@H]2c2nc(-c3ccc4c(c3)OCO4)no2)cc1 | i
C=CCOc1ccc(C=Nc2ccc(C)cc2C)c(O)c1 | 38%*
O=C(Nc1nc(-c2ccccc2)cs1)c1coc2ccccc2c1=O | i
O=C1CCC[C@H]2[C@@H]3C[C@@H](CN(c4ncnc5c4CCC5)C3)CN12 | i
CCCCn1ncc(C)c1NC(=O)[C@H]1CCCO1 | i
COc1cc(N/C=C(/C#N)c2nc(-c3ccc(F)cc3)cs2)c(OC)cc1Cl | i
COc1ccc(NCCNc2ccc(OC)cc2)cc1 | 48%*
O=C(CCN1C(=O)c2ccccc2C1=O)N1CCCCCC1 | i
CCOC(=O)c1sc(NC(=O)COc2ccccc2Br)nc1C | i
CCOc1c(O)ccc(/C=C2\C(=O)Nc3ccc(Br)cc32)c1[N+](=O)[O-] | i
O=C(Nc1cccc([N+](=O)[O-])c1)c1cc(I)ccc1Cl | i
COc1ccc(-c2noc([C@@H]3Cc4nc[nH]c4CN3C(=O)Nc3ccc(Cl)cc3)n2)cc1 | i
O=[N+]([O-])c1ccccc1/C=C/c1ccc2cccc(O)c2n1 | 41%*
Cc1ccc(C(=O)N2CCC(n3nccc3NC(=O)Nc3ccccc3Cl)CC2)cc1C | i
CCCS(=O)(=O)N1CCN(c2nc(C)cc(N(C)C)n2)CC1 | i
COc1cccc(C=Nc2ccc(N=Cc3cccc(OC)c3OC)cc2)c1OC | i
CC1CCC2C(C1)c1sc(=O)[nH]c1SC2(C)C (configuration not stated) | i
CCOc1ccccc1-c1nc(C(N)=O)c2c(n1)n(-c1ccc(C)c(C)c1)c(=O)n2C | i
Cc1ccc(C2=NN(C(=O)CCC(=O)O)C(c3ccc(Cl)cc3)C2)cc1 (configuration not stated) | i
Cc1cccc(C2C3=C(Nc4c2c(=O)n(C)c(=O)n4C)c2ccccc2C3=O)c1 (configuration not stated) | i
